Results filed as inconclusive are left out. Values without a mark were called inactive. The source made the active and inactive calls. Calls follow the shape of the dose curve; as a rule, active = well fitted cell-killing curve with a large enough effect; inconclusive = small, poorly fitted or top-dose-only effect, or effect the other way; inactive = flat fitted curve, though single readings scatter.
These compounds were tested on Es-2 (assay: Primary qHTS to identify gynecologic anti-cancer compounds using libraries of approved drugs and bioactive compounds (AID 1345084; also: nearly all actives have a fitted effect of over 55% in size)). Conditions: Gynecologic cancer cell panel viability, ATPlite luminescence, 48 h; series mostly up to 57.5 µM; activity change, negative = cytotoxicity: at the top concentration.
Method in brief: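 48 h compound exposure at 37 C, 5% CO2; five-point qHTS. ATPlite luminescence readout of cell ATP.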
% is scaled to controls: 0 for no effect and ±100 for the full control effect; potency is read from the fitted curve at half-maximal effect.

First: CC(=O)Nc1ccc(OC[C@](C)(O)C(=O)Nc2ccc([N+](=O)[O-])c(C(F)(F)F)c2)cc1
Second: O=C(NCC1CCOCC1)c1cnc(Nc2ccc(Cl)cc2Cl)nc1C(F)(F)F
The “activity change, negative = cytotoxicity” value of the first is higher: 4.51% for the first, -0.444% for the second.

Compared with `CC(O)CN1CCN(CC(=O)[O-])CCN(CC(=O)[O-])CCN(CC(=O)[O-])CC1.[Gd+3]` (stereo unspecified), `O=C1C=CC[C@@H]2[C@H]3CCCN4CCC[C@@H](CN12)[C@@H]34` is higher in “activity change, negative = cytotoxicity” value: -4.1% for the first, 4.58% for the second.

Compared with `CN1CCN(c2ccc([N+](=O)[O-])c3no[n+]([O-])c23)CC1`, `COC1=C[C@@H]2[C@@H]3Cc4ccc(OC)c(O)c4[C@]2(CCN3C)CC1=O` is lower in “activity change, negative = cytotoxicity” value: 3.83% for the first, 0.574% for the second.

First: CCN(CC)C(=O)c1ccc(C2=CC3(CCNCC3)Oc3cccc(O)c32)cc1
Second: Cc1ccccc1-n1c(Cn2cnc3c(N)ncnc32)nc2cccc(C)c2c1=O
The “activity change, negative = cytotoxicity” value of the first is lower: -1.5% for the first, 9.52% for the second.

First: Nc1ccc(Sc2ccc(N)cc2)cc1
Second: CCOP(=O)(NC(C)C)Oc1ccc(SC)c(C)c1 (stereo unspecified)
The “activity change, negative = cytotoxicity” value of the first is higher: -4.31% [at 116 µM] for the first, -4.53% [at 116 µM] for the second.

Compared with `O=C(O)COc1nc(Cl)c(Cl)cc1Cl`, `CS(=O)(=O)c1ccc(C(=O)C2C(=O)CCCC2=O)c([N+](=O)[O-])c1` is higher in “activity change, negative = cytotoxicity” value: -2.09% [at 116 µM] for the first, 1.26% [at 116 µM] for the second.

With `OCCCBr` the “activity change, negative = cytotoxicity” value was 11.9% [at 116 µM].

For `CO/C=C(/C(=O)OC)c1ccccc1Oc1cc(Oc2ccccc2C#N)ncn1`, the Potency was 31.6 µM (active).
For `C/C=C(/C)C(=O)O[C@H]1C(C)=C2[C@H]([C@@H]1OC(=O)CCCCCCC)[C@@](C)(OC(C)=O)C[C@H](OC(=O)CCC)[C@@]1(O)[C@H]2OC(=O)[C@@]1(C)O`, the Potency was 0.316 µM (active).
With `CC(=O)[O][Hg][c]1ccccc1` the Potency was 6.31 µM (active).
